High-throughput results from PubChem BioAssay.
Compounds with a hit are over-represented: about 1.8% of the library has one in this group of screens.
RGS4 inh: human RGS4 inhibition | P49798 | Potency, µM (doses to about 114 µM), inactives show top-dose activity change, negative = inhibition, hits mostly inhibitors | 390,000 compounds, 0.039% hits | Transcreener GDP fluorescence polarization, RGS4-accelerated GTP hydrolysis; further: on the % scale 0 is the no-effect control and ±100 the full control effect; nearly all actives have a fitted effect of over 75% in size
Target sequence (P49798 whole entry, looked up): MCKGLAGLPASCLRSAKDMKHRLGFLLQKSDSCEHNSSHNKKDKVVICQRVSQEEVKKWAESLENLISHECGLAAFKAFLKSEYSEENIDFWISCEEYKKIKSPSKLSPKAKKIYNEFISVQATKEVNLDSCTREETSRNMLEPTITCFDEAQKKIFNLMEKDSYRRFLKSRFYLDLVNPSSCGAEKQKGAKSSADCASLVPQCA
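MLSMR compounds (23 nl, pin-transferred) preincubated 10 min at room temperature with a 500nM (2x) first reagent, then RGS4 at 900nM (2x) plus Transcreener GDP mix added; fluorescence polarization (620/688 nm) read before and after 90 min at 30 °C.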
PTHR1 ag: PTHR1 (human) receptor agonism | Q03431 | HEK293 GP2 PTHR1 cells, GloSensor cAMP luminescence, 1 h | Potency, µM (series often up to 115 µM), without a hit: at the top dose activation, usual class: activators | 410,000 compounds, 0.075% hits | AID 743266; further: nearly all actives have a fitted effect of over 55% in size
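HEK-293-derived GP2 cells expressing PTHR1 and a GloSensor cAMP reporter, 3,000/well, plated overnight, given luciferin plus IBMX (each 0.5 mM as added) for 1 h at 37 °C, then compound for 1 h at 37 °C. Luminescence was read after 15 min at room temperature.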
GLP1R ag: activates the human GLP-1 receptor | P43220 | HEK293 GLP-1R CRE-luciferase, luminescence, 4-6 h; cells express a hypersensitive GLP-1R form | Potency, µM (titrated, usually from 45.6 µM), for inactives: at the highest dose activation, actives largely listed as activators | 380,000 compounds, 0.007% hits; further: % of control where 0% means no effect
Target sequence (P43220 whole entry, looked up): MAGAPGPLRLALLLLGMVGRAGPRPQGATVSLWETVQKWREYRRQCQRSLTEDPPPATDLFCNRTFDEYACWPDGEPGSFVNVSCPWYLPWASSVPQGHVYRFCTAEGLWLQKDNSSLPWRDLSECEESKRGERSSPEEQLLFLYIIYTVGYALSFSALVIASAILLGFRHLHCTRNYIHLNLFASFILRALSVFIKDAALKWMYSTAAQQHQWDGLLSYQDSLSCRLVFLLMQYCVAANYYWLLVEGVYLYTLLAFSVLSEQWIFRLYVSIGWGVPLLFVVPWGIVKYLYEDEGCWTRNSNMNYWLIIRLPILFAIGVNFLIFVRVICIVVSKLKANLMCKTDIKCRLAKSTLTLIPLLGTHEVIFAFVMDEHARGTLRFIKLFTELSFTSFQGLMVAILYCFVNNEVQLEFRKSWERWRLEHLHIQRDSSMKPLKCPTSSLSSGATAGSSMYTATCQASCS
GLP1R inv ag: acts as inverse agonist at human GLP-1 receptor. HEK293 GLP-1R CRE-luciferase, luminescence, 24 h; GLP-1R form is constitutively active. P43220. Potency, µM (top dose mostly 38.3 µM), for inactives: top-dose activity change, negative = inhibition, usual class: inhibitors. 410,000 compounds, 1.6% hits; further: on the % scale 0 is the no-effect control and ±100 the full control effect; nearly all actives have a fitted effect of over 55% in size
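HEK293 cells stably co-expressing constitutively active GLP-1R and a cAMP-responsive luciferase reporter were seeded in DMEM with 10% Nu serum, given compounds after 12 h, and incubated 24 h at 37 deg C. Luminescence was then read.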
KAT2A inh: blocks human GCN5L2 histone acetyltransferase | Q92830 | Potency, µM (highest dose often 58.9 µM), for inactives: top-dose activity change, negative = inhibition, usual class: inhibitors | 390,000 compounds, 0.21% hits | GCN5L2 HAT assay, ThioGlo1 CoA-SH fluorescence; further: on the % scale 0 is the no-effect control and ±100 the full control effect
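GCN5L2 (20 nM) in 50mM HEPES pH 7.5, 0.1mM EDTA, 0.01% Tween-20 preincubated 15 min with compounds at room temperature. Reaction started with H3(1-25) 75uM, acetyl-CoA 70uM, ThioGlo1 50uM; CoA-thiol fluorescence (Ex340/Em540) read at 0 and 20 min.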
HEK293 tox: cytotoxic in the GLP-1 receptor inverse agonist counter-screen; HEK293 cAMP-luciferase reporter cells, luminescence, 24 h; Potency, µM (top dose mostly 38.3 µM), without a hit: at the top dose activity change, negative = inhibition, actives largely listed as inhibitors; 410,000 compounds, 0.13% hits; AID 624418;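 further: loss of luciferase light is scored as toxicity; on the % scale 0 is the no-effect control and ±100 the full control effect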
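Cells in DMEM/10% Nu serum/1% pen-strep, 1536-well format. Pre-incubated 12 h, dosed with 23 nL compound, incubated a further 24 h. Luciferase detection, 12 min at room temp, luminescence.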
An asterisk follows results filed as active; ! = not confirmed by another sample; [ ] = another dose, or the depositor's remark. The call rests on the fitted dose curve; in most records, active means well fitted curve in the direction sought with a large enough effect; inconclusive means small, poorly fitted or top-dose-only effect, or another doubt; inactive means no such curve, though single readings can be large; an effect the other way counts as inactive or inconclusive. Potency means the concentration at half of the fitted maximal effect.

For COc1ccc(N(Cc2cccs2)C(=O)COc2cc(C)c(Cl)c(C)c2)cc1 the results were RGS4 inh 16%, PTHR1 ag -69%, GLP1R inv ag 8.9µM*, KAT2A inh -17% and HEK293 tox -22%.
`N#CC(=C(\N)Sc1ccccc1N)/C(C#N)=C(/N)Sc1ccccc1N` gave RGS4 inh 9.5µM* and KAT2A inh -15%.
Screening O=C1[C@@H]2Cc3c([nH]c4ccccc34)C(c3ccccc3)N2C(=O)CN1C1CC1 (stereo not given in full) returned RGS4 inh -10%, PTHR1 ag 6%, GLP1R ag 6%, GLP1R inv ag -3%, KAT2A inh 7% and HEK293 tox 185%.
Cc1ccc(C(=O)Nc2ccccc2C(=O)N2CC3(C)CC2CC(C)(C)C3)cc1 (stereo not given) was read as RGS4 inh 17%, PTHR1 ag -14%[57.5 µM], GLP1R ag 4%, GLP1R inv ag 10µM*, KAT2A inh -5%[0.501 µM] and HEK293 tox 59%.
`CC(C)C[C@@H](C(=O)N[C@@H](Cc1c[nH]c2ccccc12)C(N)=O)N1C[C@]2(CCCN2C(=O)[C@H](Cc2ccccc2)NC(=O)[C@H](Cc2ccccc2)NC(=O)[C@H](CCC(N)=O)NC(=O)[C@H](CCC(N)=O)NC(=O)[C@@H]2CCCN2C(=O)[C@H](CCCCN)NC(=O)[C@@H]2CCCN2C(=O)[C@@H](N)CCCNC(=N)N)CC1=O` gave KAT2A inh -2%.
COC(=O)/C=C/c1ccccc1S(=O)(=O)N(Cc1ccccc1)Cc1ccco1 was read as RGS4 inh 4%, PTHR1 ag -17%, GLP1R ag 5%, GLP1R inv ag 2.2µM*, KAT2A inh -11% and HEK293 tox -30%.
`CCOC(=O)C1=C(CN2CCN(c3ccc(Cl)cc3)CC2)NC(=O)NC1c1ccc(F)cc1` (stereo not given) gave RGS4 inh -13%, PTHR1 ag -27%, GLP1R inv ag 7%, KAT2A inh -12% and HEK293 tox 2%.
Cc1ccc(NC(=S)NCc2ccc3c(c2)cc(C)n3C)c(C)c1 was read as RGS4 inh -98%[56.9 µM], PTHR1 ag -25%, GLP1R ag -2%, GLP1R inv ag inconclusive, KAT2A inh -8% and HEK293 tox 22%.
COc1ccc(NS(=O)(=O)c2cc(C)ccc2OC)cc1OC was read as RGS4 inh -16%, PTHR1 ag -11%[57.5 µM], GLP1R ag -1%, GLP1R inv ag 5%, KAT2A inh -7% and HEK293 tox -11%.
For C#CCN(C)CC/C=C1\c2ccccc2CSc2ccccc21 the results were RGS4 inh 2%[11.4 µM], PTHR1 ag inactive, GLP1R ag 2%, GLP1R inv ag 4.5µM*, KAT2A inh -10% and HEK293 tox -3%.
O=C(Nc1nc2cc3c(cc2s1)OCO3)C1=COCCO1 was read as RGS4 inh -4%, PTHR1 ag -49%, GLP1R ag -15%, GLP1R inv ag 2.2µM*, KAT2A inh -6% and HEK293 tox -8%.
For COc1cc([N+](=O)[O-])ccc1NC(=O)NCC1CCN(Cc2ccc(Cl)cc2)CC1 the results were RGS4 inh -21%, PTHR1 ag -80%, GLP1R ag 1%, GLP1R inv ag 10µM*, KAT2A inh inconclusive and HEK293 tox inconclusive.
For O=c1cnn([C@@H]2O[C@H](CO)[C@@H](O)[C@H]2O)c(=O)[nH]1 the results were RGS4 inh 1%, PTHR1 ag 10%, GLP1R ag -6%, GLP1R inv ag 1µM*, KAT2A inh -1% and HEK293 tox 4%.
Screening Cc1cc(C)n2nc(CNC(=O)c3ccccc3Cl)nc2n1 returned RGS4 inh 2%, PTHR1 ag -36%, GLP1R inv ag 4%, KAT2A inh -5% and HEK293 tox 1%.
Screening CCOC(=O)C(c1ccccc1)C(Nc1ccc(F)cc1)c1ccccn1 (stereo not given) returned RGS4 inh -3%, PTHR1 ag -94%, GLP1R ag -7%, GLP1R inv ag 10µM*, KAT2A inh 0% and HEK293 tox -7%.
Screening Cc1ccc(S(=O)(=O)/C=C\C#N)cc1 returned RGS4 inh inactive and KAT2A inh 28µM*.
CC(C)(C)c1ccc(C(=O)NCC(c2cccs2)S(=O)(=O)c2ccccc2)cc1 (stereo not given) was read as RGS4 inh -31%, PTHR1 ag inactive, GLP1R inv ag 2.8µM*, KAT2A inh -3% and HEK293 tox 1%.
For Cc1cc(C(=O)NC2CCCN(Cc3ccc(Cl)cc3)C2)c(C)o1 (stereo not given) the results were RGS4 inh -16%, PTHR1 ag -7%, GLP1R ag -3%, GLP1R inv ag inconclusive, KAT2A inh -2% and HEK293 tox -11%.
COc1ccc(-n2nc3cc(C)c(NC(=O)c4ccc(-c5ccc(Cl)cc5)o4)cc3n2)cc1 was read as RGS4 inh 1%, PTHR1 ag 12%, GLP1R inv ag 2%, KAT2A inh 2% and HEK293 tox -2%.
For COc1cc(C(=O)NS(=O)(=O)c2ccccc2C)ccc1Cc1cn(C)c2ccc(NC(=O)OC3CCCC3)cc12 the results were GLP1R ag -1% and KAT2A inh 7.1µM*.
Screening Cc1cc(/C=C2\SC(=S)N(C)C2=O)c(C)n1-c1ccc(O)cc1 returned RGS4 inh 0%[11.4 µM], PTHR1 ag -31%, GLP1R ag -5%, GLP1R inv ag 1.4µM*, KAT2A inh -2% and HEK293 tox 9%.
CC(C)OC(C)C was read as KAT2A inh 8%.
For CSc1nc2sc3c(c2c(=O)n1-c1ccccc1C)CCCC3 the results were RGS4 inh -2%, PTHR1 ag -77%, GLP1R inv ag 4.5µM*, KAT2A inh -5% and HEK293 tox 0%.
For CCOc1ccccc1N(CC(=O)NC1CCCC1)C(=O)CNC(=O)c1cccs1 the results were RGS4 inh 26%, PTHR1 ag inactive, GLP1R ag 0%, GLP1R inv ag -16%, KAT2A inh -5% and HEK293 tox 0%.
N#CC(C#N)=C1NC2(CCCCC2)Cc2ccccc21 was read as RGS4 inh -33%, PTHR1 ag -56%, GLP1R ag 15%, GLP1R inv ag -4%, KAT2A inh -8% and HEK293 tox -10%.
